# A selection: hits, their analogues and other compounds. The true share with any hit is near 10%.
# GLS inhibitor: blocks human kidney-isoform glutaminase activity; O94925; GLS enzymatic activity, qHTS titration; Potency, µM (series often up to 45.5 µM), for inactives: top-dose activity change, negative = inhibition, hits mostly inhibitors; 410,000 compounds, 0.21% hits; further: on the % scale 0 is the no-effect control and ±100 the full control effect
#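 Assay buffer: 45 mM KH2PO4 pH 8.2, 0.02% Tween-20. hKGA acts on L-glutamine (1 mM solution added); product glutamate is reported by an oxidase/peroxidase Amplex Red coupling, with fluorescence taken at baseline and 30 min.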
# HP1b chromo inh: inhibitors of HP1-beta chromodomain binding to methylated histone tails. Potency, µM (doses to about 114 µM), for inactives: at the highest dose activity change, negative = inhibition, usual class: inhibitors. AlphaScreen HP1-beta / biotin-H3K9me3 peptide binding. AID 540317. 390,000 compounds, 0.56% hits; further: nearly all actives have a fitted effect of over 70% in size
#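 AlphaScreen: HP1-beta (50 nM) preformed 30 min with biotin-H3(1-18)K9me3 peptide (50 nM) in PBS pH 7.4, 0.01% Tween-20. Compound added for 30 min at RT, then streptavidin donor/nickel chelate acceptor beads (10 ug/mL) for 30 min.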
# BAZ2B inh: BAZ2B (human) inhibition; Q9UIF8; Potency, µM (titrated, usually from 114 µM), for the others: at the top dose activity change, negative = inhibition, hits mostly inhibitors; AlphaScreen BAZ2B-H3K14Ac peptide displacement; 360,000 compounds, 4.4% hits; further: on the % scale 0 is the no-effect control and ±100 the full control effect; nearly all actives have a fitted effect of over 60% in size
#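 Multi-concentration screen (max 110 uM) measuring displacement of acetylated histone H3 peptide from BAZ2B by AlphaScreen, using 50 nM protein, 50 nM peptide and 10 ug/mL streptavidin donor plus Ni-chelate acceptor beads.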
# JMJD2A Tudor: blocks the human JMJD2A Tudor domain; Potency, µM (series often up to 114 µM), inactives show at the highest dose activity change, negative = inhibition, hits mostly inhibitors; AID 504339; 390,000 compounds, 4.4% hits; AlphaScreen JMJD2A-Tudor / H3K4me3 peptide binding; further: on the % scale 0 is the no-effect control and ±100 the full control effect; nearly all actives have a fitted effect of over 50% in size
# Target sequence (O75164 whole entry, looked up, the tested form may be a part): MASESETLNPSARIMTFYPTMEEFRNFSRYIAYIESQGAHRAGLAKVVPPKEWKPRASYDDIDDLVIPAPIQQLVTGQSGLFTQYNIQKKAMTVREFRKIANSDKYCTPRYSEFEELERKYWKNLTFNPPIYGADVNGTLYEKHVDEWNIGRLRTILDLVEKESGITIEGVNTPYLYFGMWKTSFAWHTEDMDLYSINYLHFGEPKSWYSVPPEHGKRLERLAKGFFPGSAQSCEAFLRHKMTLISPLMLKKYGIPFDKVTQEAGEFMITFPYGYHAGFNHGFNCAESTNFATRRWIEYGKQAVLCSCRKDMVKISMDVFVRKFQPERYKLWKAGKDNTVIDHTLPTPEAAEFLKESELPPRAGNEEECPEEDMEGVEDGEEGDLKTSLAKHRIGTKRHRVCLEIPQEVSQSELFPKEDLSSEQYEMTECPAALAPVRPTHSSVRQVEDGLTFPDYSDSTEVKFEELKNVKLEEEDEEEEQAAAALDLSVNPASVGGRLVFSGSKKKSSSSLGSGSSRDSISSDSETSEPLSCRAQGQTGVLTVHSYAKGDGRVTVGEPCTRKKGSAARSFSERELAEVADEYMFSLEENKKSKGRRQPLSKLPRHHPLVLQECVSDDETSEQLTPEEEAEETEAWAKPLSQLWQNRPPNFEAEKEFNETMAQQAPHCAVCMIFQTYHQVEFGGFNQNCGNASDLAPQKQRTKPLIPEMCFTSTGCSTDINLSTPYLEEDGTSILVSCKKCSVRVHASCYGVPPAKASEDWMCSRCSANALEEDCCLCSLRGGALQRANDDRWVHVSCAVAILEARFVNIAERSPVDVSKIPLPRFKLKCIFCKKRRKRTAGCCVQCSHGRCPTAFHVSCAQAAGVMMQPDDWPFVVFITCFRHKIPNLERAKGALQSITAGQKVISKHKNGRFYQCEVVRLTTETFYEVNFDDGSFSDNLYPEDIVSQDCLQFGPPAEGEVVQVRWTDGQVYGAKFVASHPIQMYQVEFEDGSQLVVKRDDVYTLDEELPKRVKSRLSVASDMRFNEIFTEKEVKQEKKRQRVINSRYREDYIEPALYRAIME
# G9a block: blocks human histone lysine methyltransferase G9a. Q96KQ7. 350,000 compounds, 8.8% hits. G9a H3K9 monomethylation, AlphaScreen, 2 h. Potency, µM (titrated, usually from 102 µM), for the others: top-dose activity, negative = inhibition, usual class: inhibitors; further: on the % scale 0 is the no-effect control and ±100 the full control effect; nearly all actives have a fitted effect of over 75% in size
#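 Chemiluminescent proximity detection of H3K9 monomethylation, read after 10 min bead incubation in the dark. Reaction: 20 nM G9a, 500 nM biotin-H3K9 peptide, 20 uM SAM cofactor, 2 h, room temperature, following 15 min enzyme-compound preincubation.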
# * = called active by the depositor; ? = inconclusive; . = no result shown; ! = repeats disagree; [ ] = dose if it differs, or a comment. The call rests on the fitted dose curve; in most records, active means well fitted curve in the direction sought with a large enough effect; inconclusive means small, poorly fitted or top-dose-only effect, or another doubt; inactive means no such curve, though single readings can be large; an effect the other way counts as inactive or inconclusive. Potency means the concentration at half of the fitted maximal effect.
SMILES,GLS inhibitor,HP1b chromo inh,BAZ2B inh,JMJD2A Tudor,G9a block
C=CCc1cccc2ccc(=O)oc12,-2%,38%,-17%,8%,17%[59 µM]
CCCC(C)NC(=O)c1cc(C(=O)OC)cc([N+](=O)[O-])c1 (centres undefined),4%,17%,4%,-1%,-6%
O=S(=O)(c1ccc(F)cc1)N1CC2CCCN2c2ccc(C(F)(F)F)cc21 (centres undefined),3%,32%,-8%,-10%,89%[59 µM]
COc1ccc(CNCc2ccncc2)cc1OC,3%,62%,-7%,-8%,-9%
CCSc1nnc2c(n1)OC1(CCCC1)Nc1ccccc1-2,-2%,40%,5%,-19%,35µM*
N#Cc1cc[n+](CC(=O)c2ccc(NC(=O)c3ccccc3)cc2)cc1,-2%,28%,-2%,-26%,71µM*
CN(C)c1ccc(N=Nc2ccccc2C(=O)OCC(=O)NCC2CCCCC2)cc1,5%,?,8.9µM*,7.9µM*,7.9µM*
Cc1ccccc1-c1cc(C(=O)NCC2CC2)nn1CC1CC(c2cccc([N+](=O)[O-])c2)=NO1 (centres undefined),-3%,15%,-9%,-24%,2%[0.501 µM]
CSCC[C@H](NC(=O)[C@@H]1Cc2ccccc2CN1)C(=O)Nc1ccc2c(c1)OCCO2,6%,31%,?,-34%,50µM*
Cc1cccc(-c2oc3ccc(-c4ccc5c(c4)OCO5)cc3c2C(=O)OCc2ccc(O)cc2)c1,4%,12%,-8%,-30%,?
COc1cccc(OC)c1OC(=O)C1CC(=O)N(c2ccc3c(c2)OCCO3)C1 (centres undefined),-24%,-35%,.,56µM*,.
Cn1cccc1/C=C1/SC(=S)N(CC(=O)O)C1=O,5%,9%,-33%,-24%,50µM*
Cc1ccc(C(=O)C2=C(O)C(=O)N(Cc3ccco3)C2c2cccc(Br)c2)o1 (centres undefined),-5%,-2%,?,?,?
CNCCCC12CCC(c3ccccc31)c1ccccc12,-12%,38%,-1%,-28%,71µM*!
COc1cc(/C=C2\SC(=S)N(CCC(=O)N3CCN(C)CC3)C2=O)cc(OC)c1OC,-9%,?,-13%,?,50µM*
COc1cc(OC)c2ccc(=O)oc2c1C(CC(=O)N1CCCC(C)C1)c1ccc2c(c1)OCO2 (centres undefined),-27%,-10%,50µM*,?,6%[12.7 µM]
Cc1nnc(NC(=O)CSCc2cc(=O)c3ccccc3[nH]2)s1,-13%,20%[57 µM],-20%,-24%,5%[12.7 µM]
Cc1ccc(NC(=O)CNc2ccccc2N2CCCC2=O)cc1S(=O)(=O)N1CCCCC1,18%,-3%,-35%,-30%,3.2µM*
COc1ccc(OC)c(NC(=O)Nc2nc(C(N)CCc3ccccc3)cs2)c1 (centres undefined),4%,.,.,.,.
Oc1ccc(-c2cn3c(n2)SCC3)cc1,9%,1%,-11%,-28%,8.9µM*
CC1=C(C(=O)OC2CCCCC2)C(c2ccc(C)o2)C2=C(CC(C)(C)CC2=O)N1 (centres undefined),-2%,46%,-6%,-14%,2%[12.7 µM]
COc1ccccc1OCCn1c(=O)n(C)c2ccccc21,-2%,35%,-29%,-3%,39%[12.7 µM]
COc1cccc(-c2nnc3sc(CN4CCCCC4)cn23)c1,-3%,19%[57 µM],-38%,-7%,13µM*
CCOC(=O)c1cc(S(=O)(=O)N2CCN(c3cccc(C)c3C)CC2)[nH]n1,12%,-2%[57 µM],?,-31%,10µM*
O=C(Nc1cc2c(cc1Cl)-c1ccc([N+](=O)[O-])cc1C2=NO)C(F)(F)F,-1%,2%,.,-35%,.
SMILES,GLS inhibitor,HP1b chromo inh,BAZ2B inh,JMJD2A Tudor,G9a block
Cc1cc(=O)[nH]c2ccccc12,9%,60%,-4%,-8%,-12%[59 µM]
CC1=C(C(=O)O)N2C(=O)C(NC(=O)c3ccccc3Cl)C2SC1 (centres undefined),0%,43%,0%,-20%,1.8µM*
CCc1nn(CC(=O)NCc2ccc(OC)c(OC)c2)c(=O)c2cc3sc(C)cc3n12,0%,1%,3%,-15%,-1%[59 µM]
COc1cc(CNCCc2c[nH]c3ccccc23)ccc1OCc1ccc(F)cc1,27%,?,50µM*,?,?
CCCN1C(=O)c2ccccc2NC1c1ccc(OC)c(COc2cccc(OC)c2)c1 (centres undefined),.,17%[57 µM],.,-18%[57.1 µM],.
CN1CCN(CC(C)(C)NS(=O)(=O)c2ccccc2)CC1,-14%,9%,.,-5%,.
O=C(CN1C(=O)S/C(=C\c2cc(Cl)c(O)c(Cl)c2)C1=O)Nc1ccccc1,30%,-16%,45µM*,?,.
C=CCn1c(CCC(O)CCCCC)n[nH]c1=S (centres undefined),-16%,3%,4%,18µM*,7.1µM*

# From PubChem BioAssay
